High-throughput results (PubChem BioAssay)
Only some compounds are listed: those with a hit (about 21% of all), similar ones and a draw of the others.
RORg inh: inhibitors of mouse ROR gamma transcriptional activity; P51450; Drosophila S2 Gal4-RORgamma UAS-luciferase reporter, 20 h; Potency, µM (highest dose often 53.6 µM), without a hit: top-dose activity change, negative = inhibition, hits mostly inhibitors; 310,000 compounds, 5.4% hits; AID 2551; also: potency is read from the fitted curve at half-maximal effect; nearly all actives have a fitted effect of over 60% in size
Target sequence (P51450 whole entry, looked up, the tested form may be a part): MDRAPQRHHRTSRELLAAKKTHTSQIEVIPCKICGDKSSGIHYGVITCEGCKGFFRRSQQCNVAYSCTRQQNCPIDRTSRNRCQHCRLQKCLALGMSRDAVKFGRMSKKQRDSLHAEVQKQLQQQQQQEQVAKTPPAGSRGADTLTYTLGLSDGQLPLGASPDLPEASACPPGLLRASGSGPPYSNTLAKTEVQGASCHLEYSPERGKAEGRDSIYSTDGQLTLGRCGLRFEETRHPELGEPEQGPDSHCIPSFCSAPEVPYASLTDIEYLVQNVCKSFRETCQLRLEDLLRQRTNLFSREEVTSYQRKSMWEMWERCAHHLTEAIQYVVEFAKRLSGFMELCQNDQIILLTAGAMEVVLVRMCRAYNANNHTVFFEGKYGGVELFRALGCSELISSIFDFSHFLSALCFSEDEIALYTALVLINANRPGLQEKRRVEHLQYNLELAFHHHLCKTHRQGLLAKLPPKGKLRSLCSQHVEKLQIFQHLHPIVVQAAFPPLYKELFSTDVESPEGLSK
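Compounds are pin-transferred onto Drosophila Schneider cells expressing a copper-inducible Gal4–ROR gamma transactivation domain fusion. After 1 hr, copper sulfate is added to 700 uM final; luciferase is read 20 hr later.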
DT40 TDP1 CPT: growth inhibition of DT40 Tdp1-/-;hTDP1 cells with camptothecin (screen for TDP1 inhibitors) | chicken DT40 Tdp1-/-;hTDP1 cells + 20 nM CPT, ATP luminescence, 48 h | Potency, µM (highest dose often 46.2 µM), without a hit: at the top dose activity change, negative = growth inhibition, most hits filed as inhibitors | 420,000 compounds, 12% hits; also: potency is read from the fitted curve at half-maximal effect; nearly all actives have a fitted effect of over 55% in size
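Chicken DT40 Tdp1-/- cells stably complemented with human TDP1 were seeded at 400 cells/well in medium containing 20 nM camptothecin, exposed to pin-transferred compounds, and grown at 37 °C for at least 48 hr. Viability was read as ATP luminescence.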
ELG1 DNA repair: ELG1-dependent DNA repair inhibition; AID 504467; HEK293T ELG1-luciferase reporter, luminescence, 16 h; DNA damage induced by 5-fluorouridine; Potency, µM (highest dose often 46.1 µM), inactives show at the top dose activity change, negative = inhibition, actives largely listed as inhibitors; 330,000 compounds, 2.3% hits; also: potency is read from the fitted curve at half-maximal effect; nearly all actives have a fitted effect of over 55% in size
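Overnight (16 hr) co-exposure of 2,000 cells/well to 5-fluorouridine and compound at 37 °C preceded detection. Luciferase was quantified via ONE-Glo luminescence; loss of signal denotes inhibition.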
DT40 TDP1 no CPT: qHTS for Inhibitors of human tyrosyl-DNA phosphodiesterase 1 (TDP1): qHTS in cells in absence of CPT; DT40 Tdp1-/- hTDP1 cells, no CPT, ATP luminescence, 48 h; Potency, µM (series often up to 46.2 µM), for the others: at the highest dose activity change, negative = growth inhibition, hits mostly inhibitors; 420,000 compounds, 15% hits; also: potency is read from the fitted curve at half-maximal effect; nearly all actives have a fitted effect of over 55% in size
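Stably hTDP1-transfected Tdp1-null chicken DT40 cells were treated with library compounds minus camptothecin and grown for at least 48 hr at 37 °C, after which cellular ATP was quantified by luminescence.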
VP16 counter: Gal4-VP16 reporter inhibition counter-screen; 310,000 compounds, 3.5% hits; AID 2546; Potency, µM (titrated, usually from 53.6 µM), for the others: at the top dose activity, negative = inhibition, most hits filed as inhibitors; Drosophila S2 Gal4-VP16 UAS-luciferase, luminescence, 20 h;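 also: Gal4-VP16 expression switched on by copper sulfate through the metallothionein promoter; potency is read from the fitted curve at half-maximal effect; nearly all actives have a fitted effect of over 50% in size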
IL-1B inflam inh: inflammasome signaling inhibition, IL-1 beta readout | THP-1 LPS/ATP IL-1B secretion, AlphaLISA, 16 h; active compounds read low | activity change, % at 57.5 µM | 360,000 compounds, 4.7% hits; in the data active = activity change below about -50%; inconclusive = mostly about -30% to -49%
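Secreted IL-1B measured by AlphaLISA bead assay after 16 h compound exposure of THP-1 cells; compounds (final up to 57.5 uM) added 1 h before LPS (250 ng/mL) and ATP (1.25 mM) stimulation; lower signal means less secretion.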
Numbers without * were called inactive; ? = inconclusive; / = no result shown. Unless noted, calls follow the shape of the dose curve; as a rule, active = well fitted curve in the direction sought with a large enough effect; inconclusive = small, poorly fitted or top-dose-only effect, or another doubt; inactive = no such curve, though single readings can be large; an effect the other way counts as inactive or inconclusive. % is scaled to controls: 0 for no effect and ±100 for the full control effect.

SMILES	RORg inh	DT40 TDP1 CPT	ELG1 DNA repair	DT40 TDP1 no CPT	VP16 counter	IL-1B inflam inh
Cc1cccc(NC(=O)C2CCCN(S(=O)(=O)c3cccc4cccnc34)C2)c1 (stereo not drawn)	38.4%	18.4µM*	?	23.1µM*	-0.3%	-9.3
C[C@H](N)CCP(=O)(O)O	/	-0.9%	/	-18.8%	/	/
CCOc1ccc(NC(=O)/C=C\C(=O)N(c2ccc(C(C)C)cc2)C(C(=O)NCc2ccco2)c2ccc(F)cc2)cc1 (stereo not drawn)	/	5.17µM*	/	13µM*	/	/
COc1ccc(-c2cn3c(n2)sc2cc(C(=O)Nc4cc(Cl)ccc4C)ccc23)cc1	/	6.51µM*	/	2.91µM*	/	/
O=C(c1ccc(Cl)c(S(=O)(=O)N2CCOCC2)c1)N1CCN(c2ccccn2)CC1	/	-3.4%	1.0%	?	/	5.3
CCc1cc(C(=O)Nc2cc(S(=O)(=O)N(C)C)ccc2C)sc1C	17.1%	14.6µM*	?	13µM*	-1.9%	-16.8
C[C@H](O)[C@@H]1C(=O)N2CCc3c([nH]c4ccccc34)[C@@H]2C[C@@H]1N(C)Cc1ccc(Cl)cc1	/	?	/	29.1µM*	/	-25.0
COc1ccccc1N1CCN(CC(O)COCCOc2ccc(Br)cc2)CC1 (stereo not drawn)	?	16.4µM*	?	?	-8.1%	0.0
COc1ccc(C=C2c3ccccc3C(=O)c3ccccc32)cc1O	2.6%	/	/	/	10.6%	/
O=C1/C(=C\c2ccc(O)cc2)SC(=S)N1Cc1ccccc1	?	?	3.1%	?	-12.1%	-95.9*
COc1ccccc1OCC(=O)N(Cc1nc(-c2ccccc2)no1)C(C)C	-8.5%	-18.1%	-2.4%	?	-3.9%	-59.2*
CCOc1cc(-c2nnc(SCC(=O)Nc3ccc(F)c(F)c3)nc2-c2ccc(OC)c(OCC)c2)ccc1OC	/	-18.3%	/	-22.4%	/	/
CC(=O)N1CCc2c(sc3c2c(=O)n(-c2ccccc2)c(=O)n3CC(=O)NCC2CCCO2)C1 (stereo not drawn)	-31.9%	-1.7%	?	10.6%	1.0%	25.9
O=C(Cc1nc2ccccc2[nH]1)c1cccc([N+](=O)[O-])c1	-16.9%	2.91µM*	4.11µM*	3.66µM*	-3.3%	0.0
Cc1cc2c3c([nH]c2cc1S(=O)(=O)NCc1ccc(CN2CCCCCC2)o1)CCCC3=O	-10.7%	-26.4%	1.6%	-20.2%	-15.4%	21.3
COc1cc2c(cc1OC)C1=NC(=O)CN1C(SCc1ccccc1C)=N2	?	10.3µM*	10.3µM*	10.3µM*	-4.0%	-4.5
O=C(Cc1ccc(Cl)cc1)c1c[nH]c(C(=O)NCc2cccnc2)c1	-0.9%	1.1%	?	-3.7%	-4.7%	0.5
O=C(COC(=O)c1ccc(O)cc1)c1ccc2c(c1)OCCO2	/	-5.3%	?	-21.0%	/	-9.4
Cn1c2ccccc2c2cc(/C=N/NC(=O)c3ccc(N)cc3)ccc21	-3.4%	?	?	18.4µM*	-19.0%	?
O=C(N/N=C1\CCCCc2ccccc21)c1ccccn1	-15.6%	-18.7%	?	?	21.6%	9.4
COc1ccc(-c2nnn(CC(=O)N(Cc3ccccc3Cl)C(C(=O)NCC3CCCO3)c3ccco3)n2)cc1OC (stereo not drawn)	?	?	?	?	16.4%	-22.3
COc1cc(C)c2sc3ccccc3c(=O)c2c1NCCN(C)C	/	6.51µM*	/	5.8µM*	/	/
Cc1ccc(Cn2c(CN3CCC(C(=O)NCc4ccccc4C)CC3)cc3ccccc32)cc1	/	20.6µM*	/	16.4µM*	/	/
